Calls of active or inactive are those of the source.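 Rule for the calls: active = mean z-score across replicates of 1.96 or higher in either the MELAS or the Rieske mutant cell line; inactive = the rest.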
Note: test concentration not given here.

The first assay can be described thus: viability loss with induced miR-34 in A549 – imaging, A549 dox-inducible miR-34, nuclei and caspase counts, primary screen (AID 1347080). The conditions noted are these: A549 miR-34 inducible, Hoechst nuclei count, 48 h; measured here: total cells without miR-34 induction.
Consider `C=CC(=O)Nc1cccc(Nc2nc(Nc3ccc(Oc4ccnc(C(=O)NC)c4)cc3)ncc2F)c1`, for which the cell count came to 4430.
As to `O=C(Nc1ccc2c(c1)CCN(Cc1ncn[nH]1)C2)c1ccccc1-c1ccc(C(F)(F)F)cc1`, the cell count stood at 7840.
The same measure, in the same setting: the value for `CCC(CC)CC1(C(=O)Nc2ccccc2SC(=O)C(C)C)CCCCC1` was 10700.
On the same count and under the same terms, with `O=C(Nc1cccc(Cl)c1)Nc1ncc(CCNc2ncnc3ccsc23)s1` the figure was 2200.

Another assay can be described thus: MELAS cybrid and Rieske KO viability enhancers – cell-based, MELAS cybrids, Rieske KO mouse fibroblasts, CellTiter-Glo, primary screen (AID 1508586).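 Note: z relative to plate mean and SD of compound and empty wells.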 As to conditions: MELAS cybrid survival, low glucose, CellTiter-Glo 48 h; stronger effect = higher value. For orientation: In ATP-based viability assays light output follows the ATP content of the culture.
On to `C=CC(=O)Nc1cccc(Nc2nc(Nc3ccc(Oc4ccnc(C(=O)NC)c4)cc3)ncc2F)c1`, for which the z-score is 1.34 (inactive).
Still for that read-out and setting: with `CCC(CC)CC1(C(=O)Nc2ccccc2SC(=O)C(C)C)CCCCC1` the figure was -0.325 (inactive); with `O=C(Nc1cccc(Cl)c1)Nc1ncc(CCNc2ncnc3ccsc23)s1`, -0.144 (inactive).

The same assay, now with this note: Rieske KO mouse fibroblast survival, low glucose, CellTiter-Glo 72 h.
In the case of `C=CC(=O)Nc1cccc(Nc2nc(Nc3ccc(Oc4ccnc(C(=O)NC)c4)cc3)ncc2F)c1`, the z-score came to 1.7.
As to `CCC(CC)CC1(C(=O)Nc2ccccc2SC(=O)C(C)C)CCCCC1`, the z-score came to 1.25.
In the case of `O=C(Nc1cccc(Cl)c1)Nc1ncc(CCNc2ncnc3ccsc23)s1`, the z-score was -1.82.

(Values after PubChem BioAssay.)
